The values that follow come from PubChem BioAssay AID651820 (National Center for Advancing Translational Sciences (NCATS), 2012).

Values joined by “and” are separate entries in the source; they are usually repeats but may differ in a detail not shown here. Equal entries are not always repeated. Among all 340,000 compounds or so, about 12,000 (3.5%) were called active. About 18% were inconclusive and are not listed. Calls come from the whole dose curve; as a rule, active = well fitted inhibition curve with a large enough effect; inconclusive = small, poorly fitted or top-dose-only effect, or another doubt; inactive = no such curve, though single readings can be large or run the other way. Only a selection was taken, and actives are over-represented in it overall. The source holds several records for some structures; these can differ, active in one and inactive in another.
% is set by controls: 0 for no effect and ±100 for the full control effect; potency is the fitted concentration of half-maximal effect.

A short description of the test: qHTS Assay for Inhibitors of Hepatitis C Virus (HCV). To be noted: Huh7.5.1 HCVcc-Cre infection, luciferase reporter, 44 h; series mostly up to 41.8 µM; activity change, negative = inhibition: at the top concentration. In short, it runs like this: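 Seed cells (1,000/well) for 4 h; treat with compound and infect with HCVcc-Cre, moi about 0.5. Incubate 44 h, then detect luciferase activity.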
A general note: Quantitative high-throughput screening tests each substance at several concentrations.
As to `CCN(c1ccccc1)S(=O)(=O)c1ccc(C(=O)Nc2ccccc2OC)cc1`, the “activity change, negative = inhibition” value was -15.4% (inactive).

`CCOc1cc(C(=O)N(Cc2ccccc2)c2ccc(C)cc2)ccc1OCC(=O)N1CCOCC1`: the “activity change, negative = inhibition” value was -5.74% (inactive).

For `Cc1cccc(NC(=O)c2ccccc2NC(=O)C(C)(C)C)n1`, the “activity change, negative = inhibition” value is 14.2% (inactive).

As for `COC(=O)c1ccc(C(=O)OC)c(NC(=S)N2CCN(c3cc(Cl)ccc3C)CC2)c1`, the “activity change, negative = inhibition” value was 13.7% (inactive).

As for `Cc1noc(C)c1NC(=O)Nc1ccc2c(c1)C(=O)N([C@H](C)CO)C[C@H](C)[C@@H](CN(C)C(=O)Nc1ccccc1)O2`, the “activity change, negative = inhibition” value was 14.4% (inactive).

On to `CCN(CC)S(=O)(=O)c1cc(C(=O)Nc2cc(S(=O)(=O)N3CCOCC3)ccc2N2CCCC2)ccc1F`, for which the “activity change, negative = inhibition” value was -4.92% (inactive).

Regarding `C[C@H](OC(=O)n1ccnc1)[C@@H]1O[C@@]2(C)CCC[C@@H]1O2`, the “activity change, negative = inhibition” value is 4.05% (inactive).

For the compound `CCOC(=O)C1=C(c2ccccc2)NC(=O)NC1c1cc(OC)c(OC)cc1OC` (stereo not given), the “activity change, negative = inhibition” value is 20.3% (inactive).

As to `O=C(CSc1ccccn1)N1CCN(S(=O)(=O)c2ccc(Cl)cc2)CC1`, the “activity change, negative = inhibition” value was 2.37% (inactive).

As for `COC(=O)c1ccc(NCc2cc(O)ccc2O)cc1`, the Potency is 5.01 µM (active).

As for `O=C(CNC(=O)c1n[nH]c2ccccc12)Nc1cc(Cl)ccc1Cl`, the “activity change, negative = inhibition” value is 3.28% (inactive).

Turning to `COc1ccc(S(=O)(=O)N2CCN(C(=S)NCC3CCCO3)CC2)cc1OC` (stereo not given), the “activity change, negative = inhibition” value is -3% (inactive).

On to `O=C(Nc1ccc(N2CCOCC2)cc1)c1ccc(-c2ccccc2[N+](=O)[O-])o1`, for which the Potency was 11.2 µM (active).

Consider `O=c1oc2ccccc2c(=O)c2ccccc12`, for which the “activity change, negative = inhibition” value is -4.58% (inactive).

With `CCN(CC)S(=O)(=O)c1ccc(N2CCOCC2)c(NC(=O)c2ccc(=O)n(C)n2)c1`, the “activity change, negative = inhibition” value was 2.92% (inactive).

For the compound `O=C1OC(/C=C/c2ccccc2)=NC/1=C/c1ccco1`, the “activity change, negative = inhibition” value is 2.84% (inactive).

For `CN(C)S(=O)(=O)c1ccc(Oc2ccc(S(=O)(=O)N(C)C)cc2)cc1`, the Potency was 11.2 µM (active).

Consider `Cc1ccc(C(=O)CCC(=O)N(C)CC(=O)Nc2c(Cl)cccc2Cl)cc1`, for which the “activity change, negative = inhibition” value is -24.2% (inactive).

In the case of `CN(C)CCNC(=O)/C(=C/c1cccc([N+](=O)[O-])c1)NC(=O)c1ccccc1`, the “activity change, negative = inhibition” value is 15.7% (inactive).

On to `CCN(CC)S(=O)(=O)c1ccc(N2CCCC2)c(NC(=O)c2ccc([N+](=O)[O-])o2)c1`, for which the Potency is 10 µM (active).

As to `COc1cccc2sc(N(CCCN(C)C)C(=O)CCS(=O)(=O)c3ccccc3)nc12`, the “activity change, negative = inhibition” value was 17.2% (inactive).

For `CCn1c(COc2ccccc2)nnc1SCC(=O)Nc1ccc2c(c1)OCCO2`, the “activity change, negative = inhibition” value is 6% (inactive).

With `CC1(C)C[C@H]2C3=CCC4[C@@]5(C)CC[C@H](O)[C@](C)(CO)C5CC[C@@]4(C)[C@]3(C)C[C@@H](O)[C@@]2(CO)[C@@H](O)[C@@H]1O` (stereo not given in full), the “activity change, negative = inhibition” value was 8.47% (inactive).

Consider `CC1(C)CC(=O)c2ccc(O)cc2O1`, for which the “activity change, negative = inhibition” value was -1.61% (inactive).

Take `CCOC(=O)c1c(NC(=O)CSc2cn(CC)c3ccccc23)sc2c1CCC2`: the “activity change, negative = inhibition” value is 5.24% (inactive).

In the case of `Cc1ccnc(SCC(=O)Nc2cccc(S(=O)(=O)N3CCOCC3)c2)n1`, the “activity change, negative = inhibition” value was 2.31% (inactive).

Take `COc1ccc(-c2nc3cc(C)ccn3c2NC2CCCCC2)cc1SC1CCCCC1`: the Potency was 3.55 µM (active).

Take `COc1ccc(Cl)cc1C(=O)NCC#N`: the “activity change, negative = inhibition” value was -16% (inactive).

In the case of `C[C@H](CO)N1C[C@H](C)[C@@H](CN(C)C(=O)NC2CCCCC2)Oc2ccc(NC(=O)c3ccncc3)cc2C1=O`, the “activity change, negative = inhibition” value is 15.1% (inactive).

Consider `O=C(Nc1nc(-c2ccc3c(c2)OCO3)cs1)c1ccncc1`, for which the Potency is 12.6 µM (active).

`O=C(CCNC(=O)c1ccc(Br)cc1)NCCCc1ccccc1`: the “activity change, negative = inhibition” value was 24.9% (inactive).

For the compound `CC(C)(C)c1ccc(SCCc2ccncc2)cc1`, the Potency is 8.91 µM (active).

`Cn1nnnc1SCC(=O)Nc1cccc(S(=O)(=O)N2CCCCC2)c1`: the “activity change, negative = inhibition” value is 8.59% (inactive).

As to `O=C(NCCN1CCOCC1)c1ccc2c(c1)N(Cc1ccc(Cl)cc1)CCS2`, the “activity change, negative = inhibition” value is 8.59% (inactive).

Take `CC1=CC(=NNS(=O)(=O)c2ccc([N+](=O)[O-])cc2)CC(C)(C)C1`: the “activity change, negative = inhibition” value was 2.6% (inactive).

Regarding `COc1ccccc1OCc1nnc(SCC(N)=O)n1-c1ccccc1`, the “activity change, negative = inhibition” value is 7.37% (inactive).

For `N#C/C(=C/c1ccc(-c2ccccc2[N+](=O)[O-])o1)C(=O)NCCN1CCCCC1`, the “activity change, negative = inhibition” value was -12.9% (inactive).

With `O=C(c1ccccc1)N1CCN(c2ccc([N+](=O)[O-])c(NCc3ccco3)c2)CC1`, the Potency was 8.91 µM (active).

Turning to `O=c1c2c(nc3n1CCCCC3)sc1c(O)cccc12`, the “activity change, negative = inhibition” value is -3.44% (inactive).

As for `Cc1cc(=O)n2nc(N3CCC(C(=O)Nc4c(F)c(F)c(F)c(F)c4F)CC3)sc2n1`, the “activity change, negative = inhibition” value is -8.41% (inactive).

As for `COc1ccc(Cl)cc1NC(=O)CN1CCN(C(=O)N2CCOCC2)CC1`, the “activity change, negative = inhibition” value is -13.9% (inactive).

For the compound `CC(C)c1cc(N=O)cc(C(C)C)c1O`, the “activity change, negative = inhibition” value is 15% (inactive).

On to `CC(=O)c1c(C)[nH]c(C(=O)COC(=O)c2cccs2)c1C`, for which the “activity change, negative = inhibition” value was 2.01% (inactive).

Consider `CC(C)(C)c1cc(C(=O)N/N=C/c2ccc([N+](=O)[O-])s2)n[nH]1`, for which the Potency is 25.1 µM (active).

On to `CC(Sc1ccccc1F)C(=O)Nc1cccc(S(=O)(=O)N2CCOCC2)c1` (stereo not given), for which the “activity change, negative = inhibition” value is -2.13% (inactive).

As for `O=C(/C=C/c1ccccc1[N+](=O)[O-])OC1CCCCC1=O` (stereo not given), the “activity change, negative = inhibition” value is -0.487% (inactive).

Turning to `Cc1c(C)n2c(SCC(=O)N3CCCC3)nnc2[nH]c1=O`, the “activity change, negative = inhibition” value was 12.3% (inactive).

For the compound `COc1ccc(CNC(=O)COC(=O)C2=Cc3ccccc3OC2)cc1`, the “activity change, negative = inhibition” value was 5.91% (inactive).

`CCOc1cc2[nH]c(=S)n(Cc3ccc(C(=O)N4CCN(C)CC4)cc3)c(=O)c2cc1OCC`: the Potency was 12.6 µM (active).

Take `CCN(CC)CCNC(=O)c1cc(S(C)(=O)=O)ccc1OC`: the Potency result was “inactive and 35.5 µM (active)”.

In the case of `CCOC(=O)C1(Cc2cccc(OC)c2)CCN(C(C)CC(C)(C)O)CC1` (stereo not given), the “activity change, negative = inhibition” value is -11% (inactive).

For the compound `O=C(Nc1ccc(N2CCOCC2)cc1)c1ccc2c(c1)OCO2`, the “activity change, negative = inhibition” value is -29.1% (inactive).

As for `COc1ccc(C(=O)CN2C(=O)NC3(CCc4ccccc43)C2=O)c(OC)c1` (stereo not given), the “activity change, negative = inhibition” value is 4.95% (inactive).

As for `CCn1c(SCC(=O)NCC2CCCO2)nc2ccccc21` (stereo not given), the “activity change, negative = inhibition” value was 5.12% (inactive).

As for `O=C(Cn1cnc2c(OCc3ccccc3)ncnc21)NCc1nc2ccccc2[nH]1`, the “activity change, negative = inhibition” value is -17.2% (inactive).

Regarding `CCn1c(COc2ccc(OC)cc2)nnc1SCC(=O)Nc1cc(OC)ccc1OC`, the Potency was 1.26 µM (active).

For the compound `COc1ccc(C(=O)O)cc1S(=O)(=O)NC1CCN(Cc2ccccc2)CC1`, the “activity change, negative = inhibition” value is 19.7% (inactive).

Regarding `Cc1cc(C)c(S(=O)(=O)NCC(c2ccc3c(c2)OCO3)N2CCOCC2)c(C)c1` (stereo not given), the “activity change, negative = inhibition” value was 13.2% (inactive).

In the case of `CC/C(=C\c1ccc(Cl)cc1)c1ccncc1`, the “activity change, negative = inhibition” value was 7.6% (inactive).

For `COc1cc(C=O)c(Br)cc1OCC(=O)NCc1ccccc1`, the “activity change, negative = inhibition” value is -9.16% (inactive).

For `CC1Sc2ccc(C(=O)NCc3ccccc3Cl)cc2NC1=O` (stereo not given), the “activity change, negative = inhibition” value is 14.3% (inactive).

Regarding `CCOC(=O)C1=C(C)Nc2sc(C(=O)c3ccc(Br)cc3)c(N)c2C1c1ccc(C(=O)OC)cc1` (stereo not given), the Potency was 8.91 µM (active).

Turning to `Cc1ccc2nc(-c3ccncc3)cc(C(=O)Nc3ccncc3)c2c1`, the “activity change, negative = inhibition” value is 5.09% (inactive).

Consider `COc1ccc(S(=O)(=O)N2CCc3ccccc32)cc1C(=O)Nc1cc(S(C)(=O)=O)ccc1Cl`, for which the “activity change, negative = inhibition” value is -5.31% (inactive).

Consider `Cc1cc2nc(-c3ccc(NC(=O)c4cccnc4)cc3)oc2cc1C`, for which the “activity change, negative = inhibition” value is -25.6% (inactive).

On to `CC1(C)C/C(=N/Nc2ccc([N+](=O)[O-])cc2[N+](=O)[O-])C(C)(C)O1`, for which the “activity change, negative = inhibition” value is -10.5% (inactive).

As to `COc1nc(NC2CCCCC2)nc(N2CCCCCC2)n1`, the “activity change, negative = inhibition” value is -16.6% (inactive).

Regarding `O=C(NC1CCCCC1)c1ccc2c(=O)n(CC3CCCO3)c(=O)[nH]c2c1` (stereo not given), the “activity change, negative = inhibition” value was 10.9% (inactive).

As to `CC1CCCCC12NC(=O)N(CC(=O)N1CCN(c3ccccc3)CC1)C2=O` (stereo not given), the “activity change, negative = inhibition” value is -9.42% (inactive).

Take `COc1ccc(CNC(=O)C2(CC3CC(c4ccccc4)=NO3)CCN(C(=O)c3cccc(O)c3)CC2)cc1` (stereo not given): the activity change, negative = inhibition was -11.6% [at 8.37 µM] (inactive).
